The full list was thinned out, with hits kept by preference.
Pin1 inhibitor – qHTS Assay to Find Inhibitors of Pin1. Peptidyl-prolyl cis-trans isomerase NIMA-interacting 1 (Homo sapiens), Q13526. Pin1 FP peptide displacement, HiFluor488, 10 min. Potency, µM (series often up to 115 µM), hits mostly inhibitors. actives 0.009% (n = 390,000); active means well fitted inhibition curve with a large enough effect in the polarisation, with a control signal flat, not every such curve was filed as active; inconclusive means small, poorly fitted or top-dose-only effect, or effect the other way, or a change in a side signal; inactive means no such curve, though single readings can be large or run the other way; the % refers to the polarisation
Target sequence (Q13526 whole entry, looked up): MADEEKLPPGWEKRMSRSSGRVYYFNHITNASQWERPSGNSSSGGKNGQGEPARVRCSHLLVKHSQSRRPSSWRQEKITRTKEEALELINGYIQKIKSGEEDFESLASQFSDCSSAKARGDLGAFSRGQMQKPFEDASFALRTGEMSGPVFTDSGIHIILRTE
PI5P4K alpha inh – qHTS for Inhibitors of phosphatidylinositol 5-phosphate 4-kinase (PI5P4K) | Phosphatidylinositol 5-phosphate 4-kinase type-2 alpha (Homo sapiens), P48426 | PI5P4Kalpha enzyme, ADP-Glo luminescence, 60 min; active compounds read low | max response, % | actives 1.2% (n = 330,000); active means max response of -50% or lower; inconclusive means between -30% and -50%; inactive means -30% or higher; further: value at the top dose of about 77 µM
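qHTS, 1536-well: enzyme/substrate mix, compound by pin tool, 5 microM ATP final; RT 60 min; ADP-Glo reagents 1 (45 min) then 2 (30 min); luminescence.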
PI4K2A inh – qHTS for small molecular inhibitors of PI4K2A | actives 0.13% (n = 420,000) | AID 1346378, 2018 | activity change, negative = inhibition, % at 76.9 µM | purified PI4K2A, ADP-Glo luminescence, 1 h; active compounds read low; in the data active means activity change below about -50%; inconclusive means mostly about -30% to -49%
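PI4K2A activity was measured by ADP-Glo luminescence: enzyme (4 ug/mL stock) and phosphatidylinositol (1.2 mM stock) in Tris pH 7.5/MgCl2/EGTA/Triton X-100 buffer were reacted with ATP (300 microM stock) for one hour at ambient temperature.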
Tb PFK inh-1 – qHTS Assay to Find Inhibitors of T. brucei phosphofructokinase; Potency, µM (titrated, usually from 57.5 µM), hits mostly inhibitors; actives 0.17% (n = 330,000); T. brucei PFK, ADP-Glo luminescence; AID 485367, 2010; further: nearly all actives have a fitted effect of over 60% in size
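Luminescent ADP detection (ADP-Glo, two-step: ATP depletion then ADP-to-ATP conversion for luciferase) reported PFK activity after 45 min room-temperature reaction of 1.25 nM enzyme with 0.5 mM F6P and 0.1 mM ATP at pH 8.0.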
Tb PGK inh – qHTS Assay to Find Inhibitors of Phosphoglycerate Kinase; Phosphoglycerate kinase, glycosomal (Trypanosoma brucei brucei), P07378; PGK/GAPDH coupled, Kinase-Glo luminescence, 60 min; Potency, µM (highest dose often 57.5 µM), actives largely listed as inhibitors; actives 0.043% (n = 380,000); AID 602233, 2012; further: nearly all actives have a fitted effect of over 60% in size
Target sequence (P07378 whole entry, looked up): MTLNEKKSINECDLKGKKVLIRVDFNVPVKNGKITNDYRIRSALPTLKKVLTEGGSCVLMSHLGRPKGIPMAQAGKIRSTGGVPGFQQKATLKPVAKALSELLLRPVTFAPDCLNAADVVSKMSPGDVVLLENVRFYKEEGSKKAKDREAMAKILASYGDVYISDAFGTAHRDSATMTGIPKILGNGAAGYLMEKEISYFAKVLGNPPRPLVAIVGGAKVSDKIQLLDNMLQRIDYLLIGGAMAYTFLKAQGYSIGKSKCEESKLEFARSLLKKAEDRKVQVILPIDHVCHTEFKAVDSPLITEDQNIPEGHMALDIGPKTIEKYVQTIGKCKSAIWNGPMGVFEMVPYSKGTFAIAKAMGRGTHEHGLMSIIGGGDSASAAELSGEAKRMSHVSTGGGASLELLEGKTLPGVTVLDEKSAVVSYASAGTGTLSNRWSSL
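Recombinant glycosomal PGK reaction used 1,3-bisphosphoglycerate generated in-well by GAPDH (100nM final) in 100mM TEA pH 7.6, 5mM MgCl2, 0.01% Tween-20. After 60 minutes at room temperature, ATP was read by Kinase-Glo Plus luminescence end-point.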
TbPFK ATP – Tb PFK orthogonal confirmatory assay using ATP depletion (Kinase-Glo Plus) as an alternative measure of Tb PFK activity: Hit Validation; shares compounds with Tb PFK inh-1; Tb PFK enzyme, ATP depletion, Kinase-Glo Plus luminescence; Potency, µM (titrated, usually from 57.5 µM); actives 47% (n = 1,100); calls by dose curve; further: nearly all actives have a fitted effect of over 60% in size
Tb PFK inh-2 – Inhibitors of T. brucei phosphofructokinase: Hit Validation. purified T. brucei PFK, ADP-Glo luminescence, 45 min. shares compounds with Tb PFK inh-1. actives 41% (n = 1,100). Potency, µM (top dose mostly 57.5 µM), hits mostly inhibitors. AID 504637, 2011; further: nearly all actives have a fitted effect of over 60% in size
Hits are given with their value. Unless noted, the call rests on the fitted dose curve; in most records, active means well fitted curve in the direction sought with a large enough effect; inconclusive means small, poorly fitted or top-dose-only effect, or another doubt; inactive means no such curve, though single readings can be large; an effect the other way counts as inactive or inconclusive.

For C[C@]12CCC3C(CC[C@H]4C[C@H](O)CC[C@]34C)C1CC[C@@H]2C(=O)CO (some centres not stated) the results were PI4K2A inh inactive.
CN1CCN(c2ccc(C(F)(F)F)cc2N)CC1 was read as Pin1 inhibitor inactive, PI5P4K alpha inh inactive, PI4K2A inh inactive, Tb PFK inh-1 inactive and Tb PGK inh inactive.
Screening CCOC(=O)C(C)Oc1cc(C)cc2oc(=O)c3c(c12)CCCC3 (configuration not stated) returned Pin1 inhibitor inactive, PI4K2A inh inactive and Tb PFK inh-1 inactive.
Cc1c(Br)c([N+](=O)[O-])nn1CC(=O)Nc1ccc(C(N)=O)cc1 was read as Pin1 inhibitor inactive, PI5P4K alpha inh inactive, PI4K2A inh inactive, Tb PFK inh-1 19µM, Tb PGK inh inactive, TbPFK ATP 13µM and Tb PFK inh-2 27µM.
For CCOc1ccccc1NC(=O)COc1coc(CN2CCc3ccccc32)cc1=O the results were Pin1 inhibitor inactive, PI5P4K alpha inh inactive, PI4K2A inh inactive, Tb PFK inh-1 inconclusive, Tb PGK inh inactive, TbPFK ATP inactive and Tb PFK inh-2 inactive.
Screening COC(=O)C1=C(c2ccccc2OCc2ccccc2)C[C@@H]2CC[C@H]1N2C(=O)NCc1cccc(F)c1 returned Pin1 inhibitor inactive, PI5P4K alpha inh inactive, PI4K2A inh inactive, Tb PFK inh-1 inactive and Tb PGK inh inactive.
Screening O=c1/c(=C\c2cc([N+](=O)[O-])cc([N+](=O)[O-])c2O)sc2nc3ccccc3n12 returned Pin1 inhibitor inconclusive, PI5P4K alpha inh -95, PI4K2A inh inactive, Tb PFK inh-1 inconclusive, Tb PGK inh inconclusive, TbPFK ATP inconclusive and Tb PFK inh-2 inactive.
For COc1ccc2c(c1)[C@@]13CCCC[C@H]1[C@@H](C2)NCC3 the results were PI4K2A inh inactive.
For Fc1ccc(CCNCc2cccc(Cl)c2)cc1 the results were Pin1 inhibitor inactive, PI4K2A inh inactive, Tb PFK inh-1 inactive and Tb PGK inh inactive.
For CC1CN(C(=O)CCC(=O)N2CCC3(CC2)OCCO3)c2cc(Cl)ccc2O1 (configuration not stated) the results were Pin1 inhibitor inactive, PI5P4K alpha inh inactive, PI4K2A inh inactive, Tb PFK inh-1 inactive and Tb PGK inh inactive.
FCCN(CCF)c1cccc(Cl)c1 was read as Pin1 inhibitor inactive, PI5P4K alpha inh inactive, PI4K2A inh inactive, Tb PFK inh-1 19µM, Tb PGK inh inactive, TbPFK ATP 8.5µM and Tb PFK inh-2 24µM.
For O=C(Nc1cccc(Br)c1)c1c(O)c2c(n(Cc3ccccc3)c1=O)CCCC2 the results were Pin1 inhibitor inactive, PI5P4K alpha inh inactive, PI4K2A inh inactive, Tb PFK inh-1 inactive and Tb PGK inh inactive.
`CC(C)C1CN1CC(O)Cn1ccnc1[N+](=O)[O-]` (configuration not stated) gave PI5P4K alpha inh inactive and PI4K2A inh inactive.
Cc1nc2cc([N+](=O)[O-])ccc2c(=O)n1-c1ccccc1[N+](=O)[O-] was read as Pin1 inhibitor inactive, PI5P4K alpha inh inactive, PI4K2A inh inactive, Tb PFK inh-1 inactive and Tb PGK inh inactive.
`COc1cc(/C=C/c2ccc3c([N+](=O)[O-])cccc3n2)ccc1OCC(=O)O` gave Pin1 inhibitor inactive, PI5P4K alpha inh inactive, PI4K2A inh inactive, Tb PFK inh-1 inconclusive, Tb PGK inh inactive, TbPFK ATP inactive and Tb PFK inh-2 inconclusive.
For O=C(COC(=O)c1ccccc1O)Nc1cccc(S(=O)(=O)NC2=NCCCCC2)c1 the results were Pin1 inhibitor inactive, PI5P4K alpha inh inactive, PI4K2A inh inactive, Tb PFK inh-1 13µM, Tb PGK inh inactive, TbPFK ATP inconclusive and Tb PFK inh-2 inconclusive.
O=C1CCC(C(=O)Nc2cccc(S(=O)(=O)Nc3ccccc3F)c2)=NN1 was read as Pin1 inhibitor inactive, PI5P4K alpha inh inactive, PI4K2A inh inactive, Tb PFK inh-1 inconclusive, Tb PGK inh inactive, TbPFK ATP 3.4µM and Tb PFK inh-2 9.5µM.
For Cc1ccc(-n2c(O)c(C=NCCN3CCNCC3)c(=O)[nH]c2=S)cc1 the results were Pin1 inhibitor inactive, PI5P4K alpha inh inactive, PI4K2A inh inactive and Tb PFK inh-1 inactive.
Screening CNC(=O)OCCc1n(C)cc[n+]1C returned Pin1 inhibitor inactive, PI5P4K alpha inh inactive, PI4K2A inh inactive, Tb PFK inh-1 inactive and Tb PGK inh inactive.
Screening Fc1cc2ncn(Cc3ccccc3)c2cc1F returned Pin1 inhibitor inactive, PI5P4K alpha inh inactive, PI4K2A inh inactive, Tb PFK inh-1 inconclusive, Tb PGK inh inactive, TbPFK ATP inconclusive and Tb PFK inh-2 inconclusive.
Screening Cc1nc2ccccc2c(=O)n1-c1ccc([N+](=O)[O-])cc1 returned Pin1 inhibitor inactive, PI5P4K alpha inh inactive, PI4K2A inh inactive, Tb PFK inh-1 inactive and Tb PGK inh inactive.
`N#Cc1cccc(NCC(=O)Nc2ccc3c(c2)OCCO3)c1` gave Pin1 inhibitor inactive, PI5P4K alpha inh inactive, PI4K2A inh inactive, Tb PFK inh-1 21µM, Tb PGK inh inactive, TbPFK ATP 27µM and Tb PFK inh-2 30µM.
`Oc1ccc(C2C[C@H]3CC[C@@H]2C3)cc1O` (some centres not stated) gave Pin1 inhibitor inactive, PI5P4K alpha inh inactive, PI4K2A inh inactive, Tb PFK inh-1 inconclusive, Tb PGK inh inactive, TbPFK ATP 12µM and Tb PFK inh-2 13µM.
For COc1cc(/C=C/c2ccc3cccc([N+](=O)[O-])c3n2)ccc1OCC(=O)O the results were Pin1 inhibitor inactive, PI5P4K alpha inh inactive, PI4K2A inh inactive, Tb PFK inh-1 inconclusive, Tb PGK inh inactive, TbPFK ATP inactive and Tb PFK inh-2 inactive.
Screening O=C(N/N=C/c1ccc(O)c(O)c1O)/C(=C/c1ccc([N+](=O)[O-])cc1)NC(=O)c1ccccc1 returned Pin1 inhibitor inconclusive, PI5P4K alpha inh -86, PI4K2A inh inactive, Tb PFK inh-1 24µM, Tb PGK inh inactive, TbPFK ATP 3.4µM and Tb PFK inh-2 11µM.
For COc1cc(Br)c(Br)cc1N the results were Pin1 inhibitor inactive, PI5P4K alpha inh inactive, PI4K2A inh inactive, Tb PFK inh-1 inconclusive, Tb PGK inh inactive, TbPFK ATP 21µM and Tb PFK inh-2 inconclusive.

Bioassay records from PubChem.
